Screening results: PubChem, National Center for Advancing Translational Sciences (NCATS)
GAA inh = qHTS Assay for Inhibitors of Human alpha-Glucosidase as a Potential Chaperone Treatment of Pompe Disease | Lysosomal alpha-glucosidase (Homo sapiens), P10253 | purified human GAA, 4-MU-alpha-glucoside fluorescence | Potency, µM (doses to about 76.9 µM), without a hit: at the highest dose activity change, negative = inhibition, most hits filed as inhibitors | 200,000 compounds, 0.005% hits | AID 1466, 2008;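 further: plate controls were uninhibited enzyme wells for no effect and no-enzyme background for full effect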
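Fluorescence at Ex 365/Em 440 nm from 4-methylumbelliferone reported enzyme activity after 20 min at room temperature. Reactions used 4 nM enzyme and 400 uM substrate at pH 5.0; curves fitted with the Hill equation.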
PKM2 act = qHTS Assay for Activators of Human Muscle isoform 2 Pyruvate Kinase; Pyruvate kinase PKM (Homo sapiens), P14618; purified PKM2, Kinase-Glo ATP luminescence, activation; response scale: 0% is enzyme alone, no compound; Potency, µM (highest dose often 57.5 µM), for the others: top-dose activation, usual class: activators; 260,000 compounds, 0.34% hits; further: nearly all actives have a fitted effect of over 55% in size
Target sequence (P14618 whole entry, looked up, canonical isoform): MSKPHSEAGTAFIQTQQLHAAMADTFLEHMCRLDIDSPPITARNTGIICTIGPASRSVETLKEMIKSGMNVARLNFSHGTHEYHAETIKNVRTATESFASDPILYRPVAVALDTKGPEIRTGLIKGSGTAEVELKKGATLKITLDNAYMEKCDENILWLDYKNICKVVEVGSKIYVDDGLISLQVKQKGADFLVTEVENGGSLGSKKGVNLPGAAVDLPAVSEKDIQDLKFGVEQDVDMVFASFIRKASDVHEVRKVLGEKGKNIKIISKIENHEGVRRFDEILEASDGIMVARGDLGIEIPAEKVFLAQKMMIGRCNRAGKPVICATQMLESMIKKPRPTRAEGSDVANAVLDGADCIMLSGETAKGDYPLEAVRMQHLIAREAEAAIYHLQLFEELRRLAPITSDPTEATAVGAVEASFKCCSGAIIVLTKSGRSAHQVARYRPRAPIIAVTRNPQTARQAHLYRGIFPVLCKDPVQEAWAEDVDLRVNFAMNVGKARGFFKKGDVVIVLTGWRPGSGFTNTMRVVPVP
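hPK-M2, >95% pure; 0.1 mM ADP / 0.5 mM PEP final; imidazole pH7.2 buffer w/ 7 mM MgCl2, 50 mM KCl; 1 h RT; Kinase-Glo lum. Intermediate enzyme activity for dual inhibitor/activator qHTS.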
aGlu spleen mod = qHTS Assay for Inhibitors and Activators of Human alpha-Glucosidase From Spleen Homogenate | Lysosomal alpha-glucosidase (Homo sapiens), P10253 | human spleen homogenate, 4-MU-alpha-glucoside fluorescence | Potency, µM (top dose mostly 79.9 µM), without a hit: top-dose activity change, negative = inhibition, actives largely listed as inhibitors | 240,000 compounds, 0.006% hits | AID 2112, 2009;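 further: 0% = enzyme with vehicle and -100% = no enzyme basal signal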
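AC50 values come from Hill-equation fits of concentration-response data, normalized to no-enzyme and full-activity controls. Enzyme source: 1 ug human spleen homogenate; 1 mM fluorogenic 4-MU glucoside, pH 5.0 citrate buffer, 37 C, 40 min.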
GALK inhibitor = qHTS Assay for Inhibitors of Human Galactokinase (GALK) | P51570 | Purified GALK, Kinase-Glo residual ATP luminescence | Potency, µM (series often up to 57.5 µM), without a hit: at the highest dose activity change, negative = inhibition, hits mostly inhibitors | 270,000 compounds, 0.007% hits
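ATP-depletion format; final 35 uM ATP, 100 uM D-galactose, 5 nM enzyme; pH 8.0 HEPES/Mg2+ buffer; 60 min RT; luminescence read 10 min after detection reagent.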
GAA glycogen mod = qHTS Assay for Inhibitors and Activators of Human alpha-Glucosidase Cleavage of Glycogen; AID 2100, 2009; Lysosomal alpha-glucosidase (Homo sapiens), P10253; 300,000 compounds, 0.38% hits; recombinant GAA, glycogen substrate, Amplex Red glucose oxidase fluorescence; Potency, µM (titrated, usually from 76.4 µM), inactives show top-dose activity change, negative = inhibition, hits mostly inhibitors;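 further: 0% = full enzyme reaction and -100% = no-enzyme basal signal; the screen sought inhibitors and activators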
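Recombinant enzyme (4 nM final) with compounds titrated up to 77 uM and bovine liver glycogen (30 ug) in citrate pH 5.0, 0.01% Tween-20, 37 C 40 min. Released glucose detected by Amplex Red/glucose oxidase (Ex 573/Em 610); AC50 from Hill fits.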
Numbers without * were called inactive; [ ] = another dose, or the depositor's remark. In the library only some 0.63% were active in any assay of this set; here they are far more common. The call rests on the fitted dose curve; in most records, active means well fitted curve in the direction sought with a large enough effect; inconclusive means small, poorly fitted or top-dose-only effect, or another doubt; inactive means no such curve, though single readings can be large; an effect the other way counts as inactive or inconclusive. Unless noted, on the % scale 0 is the no-effect control and ±100 the full control effect; potency means the concentration at half of the fitted maximal effect.

Results for CC(C)c1ccc(CNc2ccc(N3CCOCC3)cc2)cc1 ?
GAA inh: -5.9%; PKM2 act: 4.4%; aGlu spleen mod: -14.6%; GALK inhibitor: -5.3%; GAA glycogen mod: 28µM*

Results for COc1ccc(NS(=O)(=O)c2cc(C)ccc2C)cc1 ?
GAA inh: -5.5%; PKM2 act: -0.3%; aGlu spleen mod: 5.0%; GALK inhibitor: 0.8%; GAA glycogen mod: -12.1%

What do the screens show for `O=C(CSc1nnnn1-c1ccc(O)cc1)Nc1cccc(S(=O)(=O)N2CCCC2)c1`?
GAA inh: -5.8%; PKM2 act: 5.2%; aGlu spleen mod: -6.9%; GALK inhibitor: -2.4%; GAA glycogen mod: -1.1%

Results for CCc1ccc(N(CC)C(=O)c2ccc3c(=O)n4c(nc3c2)CCCCC4)cc1 ?
GAA glycogen mod: -7.3%[76.3 µM]

What do the screens show for `O=C(Nc1ccc(C(F)(F)F)cc1Cl)c1ccc(Cn2cc(Br)cn2)o1`?
GAA inh: -8.9%; PKM2 act: 28.2µM*; aGlu spleen mod: -6.5%; GALK inhibitor: 0.2%; GAA glycogen mod: -3.4%

What do the screens show for `O=S(=O)(NCCO)c1ccc2c(c1)Cc1cc(S(=O)(=O)NCCO)ccc1-2`?
GALK inhibitor: 3.5%; GAA glycogen mod: -0.4%

What do the screens show for `CCOC(=O)c1[nH]c2ccccc2c1NC(=O)c1cc(OC)cc(OC)c1`?
GAA glycogen mod: 15.2%[76.3 µM]

How did CCOc1ccc(/C=C/c2nc(C#N)c(NCCc3ccccc3)o2)cc1 do in these assays?
GAA glycogen mod: -12.7%[76.3 µM]

Results for CCOC(=O)C(C(C)=O)c1c(Br)c(O)c(O)c2c(C(=O)c3ccc(C)cc3)coc12 (centres undefined) ?
GAA inh: -9.5%; PKM2 act: inconclusive; aGlu spleen mod: -12.6%; GALK inhibitor: 1.3%; GAA glycogen mod: 31.6µM*

Results for COc1cc(C2Nc3ccc4ncccc4c3C3=C2C(=O)CC(C)(C)C3)cc(OC)c1O (centres undefined) ?
GAA inh: 13.9%; PKM2 act: -1.2%; aGlu spleen mod: 6.3%; GALK inhibitor: -3.5%; GAA glycogen mod: 24.9µM*

How did CCc1ccc(OCC(=O)N(Cc2ccco2)Cc2ccccc2Cl)cc1 do in these assays?
GAA glycogen mod: -3.1%[76.3 µM]

How did COc1cc(CN2CCNC(=O)C2CC(=O)N2CCCO2)cc(OC)c1 (centres undefined) do in these assays?
GAA inh: -9.5%; PKM2 act: 14.1µM*; aGlu spleen mod: 2.6%; GALK inhibitor: 0.8%; GAA glycogen mod: -5.5%

Results for CCC1=Nc2cc(C(=O)NCc3ccco3)ccc2Sc2ccccc21 ?
GAA inh: -4.3%; PKM2 act: 17.8µM*; aGlu spleen mod: -5.1%; GALK inhibitor: -0.2%; GAA glycogen mod: -4.1%

What do the screens show for `O=C(CCc1ccc(O)cc1)c1c(O)cc(O)cc1O`?
PKM2 act: 27.2%; aGlu spleen mod: -0.1%; GALK inhibitor: -2.9%; GAA glycogen mod: 31.4µM*

What do the screens show for `Cc1ccc2c(CC(=O)Nc3c(C(=O)Nc4cccc(Cl)c4)oc4ccccc34)coc2c1C`?
GAA glycogen mod: 12.2%[76.3 µM]

How did COc1cc(/C=C/c2nc3ccccc3s2)cc(OC)c1O do in these assays?
GAA inh: -10.5%; PKM2 act: 1.2%; aGlu spleen mod: -10.8%; GALK inhibitor: 1.2%; GAA glycogen mod: 17.6µM*

What do the screens show for `Cc1ccc2oc(=O)c(/C=C(\O)c3cccs3)nc2c1`?
PKM2 act: 7.0%; aGlu spleen mod: -1.7%; GALK inhibitor: 1.6%; GAA glycogen mod: 12.6µM*
